Reference: PubChem BioAssay AID1486 (The Scripps Research Institute Molecular Screening Center, 2009)
Hit rate of the full screen: of about 220,000 compounds, about 2,400 (1.1%) were called active. Only a selection was taken, and actives are over-represented in it overall. Unmarked numbers belong to inactive results.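 The calls were made as follows: active = inhibition above a per-campaign cutoff, the mean inhibition of all tested compounds plus 3 SD (cut at about 27% in these data); inactive = the rest.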

assay: parental Ba/F3 cell viability inhibition, counter-screen for JAK2V617F inhibitor project, murine pro-B, CellTiter-Glo luminescence (AID 1486); conditions: CellTiter-Glo ATP luminescence, at 5.6 µM, active compounds read high;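 also: 0% = DMSO wells and 100% = JAK Inhibitor I control wells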

Row | SMILES | inhibition
1 | Cc1ccc(-c2nc(SCC(=O)Nc3ccccc3OC(F)F)c3c(C)c(C(=O)O)sc3n2)cc1 | 1.45%
2 | CCO/C=C1\C(=O)N(c2ccc(OCC)cc2)C(=O)c2ccccc21 | 0.91%
3 | O=C(NCc1ccccc1Cl)C1CCCO1 (stereo not given) | 4.65%
4 | CC[n+]1c(C)n(-c2ccccc2)c2ccc(NC(C)=O)cc21 | 57.7% (active)
5 | Fc1ccc2[nH]c3c(N4CCSCC4)ncnc3c2c1 | 2.75%
6 | O=C(N/N=C/c1coc2ccccc2c1=O)c1cc2ccccc2o1 | 4.3%
7 | Cc1cc(Nc2ccc(Cl)cc2)nc(N2CCOCC2)n1 | -1.08%
8 | COC(=O)C1CCN(C(=O)c2cc(=O)[nH]c3ccccc23)CC1 | 5.12%
9 | Cc1cc([N+](=O)[O-])ccc1NC(=O)c1ccc(NC(=O)C(C)C)cc1 | 6.88%
10 | COC(=O)C1=C(N)Oc2c(oc(CO)cc2=O)C1c1c(F)cccc1Cl (stereo not given) | 1.36%
11 | Oc1ccc2ccccc2c1C=Nc1ccccc1 | 3.24%
12 | CCN(CC)C(=O)CSC(Nc1cccc(F)c1)=C(C#N)C#N | -0.34%
13 | CSc1ccc(C#N)cc1NC(=O)c1ccc(Cl)cc1 | 1.1%
14 | CN(C(=O)COc1ncnc2c1cnn2-c1ccccc1)C1CCCCC1 | -1.06%
15 | Nc1ccc(N=Nc2ccccc2Cl)c(N)n1 | -6.75%
16 | CCc1ccc(NC(=O)N2CCN(c3ccccc3)CC2)cc1 | 1.4%
17 | Cc1cc(CNC(=O)c2cccc([N+](=O)[O-])c2)c2ccccc2n1 | -2.87%
18 | COc1ccc(Nc2cc(=O)oc3ccccc23)cc1 | 50.9% (active)
19 | CCOC(=O)c1ccc(NC(=O)Cn2cnc3cc(C)c(C)cc32)cc1 | 58.4% (active)
20 | Cc1ccc(/C=N/NC(=O)COc2ccccc2-c2ccccc2)cc1 | 83.4% (active)
21 | Cc1ccc(-c2cnc(NC(=O)CCC(=O)N(C)Cc3ccccc3)n2C)cc1 | 62.4% (active)
22 | O=C(O)CCCC(=O)Nc1ccc(Oc2cccc(C(F)(F)F)c2)nc1 | -1.72%
23 | CCn1c2ccccc2c2cc(NC(=O)Nc3ccc([N+](=O)[O-])cc3C)ccc21 | -1.24%
24 | CCOC(=O)C1=C(C)NC(=S)NC1c1cccs1 (stereo not given) | 3.93%

Row | SMILES | inhibition
25 | CNC(=O)c1csc(Cc2c(Cl)sc3ccc(Cl)cc23)n1 | -0.25%
26 | CC1(C)CC(N2CCN(C(c3ccccc3)c3ccccc3)CC2)=CC(=[N+]2CCCCC2)C1 | 88.5% (active)
27 | O=C(O)CCC(=O)Nc1nc2ccc([N+](=O)[O-])cc2s1 | 3.87%
28 | CCN(CC)CCn1c(N)c(S(=O)(=O)c2ccccc2)c2nc3ccccc3nc21 | 5.27%
29 | COC(=O)COc1ccc(S(=O)(=O)Nc2ccc(NC(C)=O)cc2)cc1 | 3.84%
30 | COc1ccc(NC(=S)NCCNC(C)=O)cc1 | 3.11%
31 | O=c1[nH]c2cccnc2n(CCNc2ncc(C(F)(F)F)cc2Cl)c1=O | 3.7%
32 | CCc1ccc(-n2c(SCc3cc(=O)n4cc(Br)ccc4n3)nc3[nH]ncc3c2=O)cc1 | 3.56%
33 | Clc1ccc(C[n+]2cc(-c3ccccc3)n3c2CCC3)cc1 | 63.7% (active)
34 | Cc1ccc(Nc2c3c(nc4ccccc24)CCC3)cc1 | -1.93%
35 | Cc1cc(C)n(-c2cc(Oc3ccccc3)ncn2)n1 | 4.63%
36 | NC1=NC2(CCCCC2)N(c2ccc(F)cc2F)C(N)=N1 | 5.17%
37 | CC(C)CCN1CCN(Cc2cn[nH]c2C2CCCCC2)CC1CCO (stereo not given) | 5.24%
38 | Cc1ccc(C(C)C)cc1OCCN1CCCC1 | 5.38%
39 | CCOC(=O)C1=C(c2ccc(OC)cc2)C(=O)c2ccccc2C1=O | 29.1% (active)
40 | Cc1ccc(S(=O)(=O)CC(=O)Nc2c(C)n(C)n(-c3ccccc3)c2=O)cc1 | 7.55%
41 | COc1ccc(C(=O)NC(=S)Nc2ccc(N3CCCC3)cc2)cc1OC | 3.89%
42 | COc1ccc(CCNC(=O)CC2SC(=Nc3cc(C)cc(C)c3)NC2=O)cc1OC (stereo not given) | 2.92%
43 | CCOC(=O)N1CCN(C(=O)C2CCN(c3ncnc4c3sc3cccc(F)c34)CC2)CC1 | 40.6% (active)
44 | O=C1CCCN1CCCNc1ncnc2c1[nH]c1ccccc12 | 2.08%
45 | CS(=O)(=O)c1ccc2nnn(OCC(=O)Nc3cccc(C#N)c3)c2c1 | -2.77%
46 | COc1ccc(Cl)cc1NC(=O)C(C)N1CCc2ccccc21 (stereo not given) | 4.67%
47 | CCc1[nH]nc(C(=O)N2CCCC(CNS(=O)(=O)c3cccs3)C2)c1C (stereo not given) | 6.5%
48 | CCOc1ccc(Br)cc1CSC(=N)N | 6.11%

Row | SMILES | inhibition
49 | COc1ccccc1-c1nc(C#N)c(N2CCC(C(N)=O)CC2)o1 | 1.59%
50 | COc1ccc(Cl)cc1CSc1ncn[nH]1 | -3.75%
51 | O=C1CCCC(O)=C1C=NCCc1ccccc1 | 42.9% (active)
52 | O=C(Nc1ccccc1Cl)/C(Cl)=C(\Cl)S(=O)c1ccccc1 (stereo not given) | 104% (active)
53 | COc1ccccc1Nc1nc(N)nc(CN(C)C2CCCCC2)n1 | 0.48%
54 | CCOC(=O)CN1C(=O)N[C@@H](c2ccc(Br)cc2)C(C(C)=O)=C1C | 3.53%
55 | COc1cc(/C=C2/C(=O)ON=C2C)ccc1OCc1cccc(F)c1 | 59.9% (active)
56 | O=c1c2ccccc2nc2n1C(CSCc1ccccc1)CS2 (stereo not given) | 39.8% (active)
57 | O=C(Nc1cccc(F)c1)c1ccc(S(=O)(=O)N2CCCC2)cc1 | 7.79%
58 | Cc1ccc(C2CCN(C(=S)Nc3cccc(Cl)c3)C2)cc1 (stereo not given) | 54% (active)
59 | COc1ccc(C2C=C(c3ccc(Br)cc3)Nc3nc(NS(C)(=O)=O)nn32)cc1 (stereo not given) | -0.92%
60 | CCN1/C(=C/c2ccc3ccc(C)cc3[n+]2CC)Sc2ccccc21 | 87.6% (active)
61 | Cc1ccc(CNC(=O)CCNC(=O)Cn2ccc3ccccc3c2=O)cc1 | 8.67%
62 | Cn1c(=O)c2c(nc(N/N=C/c3cccs3)n2Cc2ccc(Br)cc2)n(C)c1=O | 2.68%
63 | CCc1ccc(Oc2nc([N+](=O)[O-])nn2C)cc1 | -0.05%
64 | COc1cccc(CC2(CO)CCCN(Cc3nc(-c4cccs4)oc3C)C2)c1 (stereo not given) | 10.4%
65 | O=C(c1ccc(Cl)cc1)N1N=C(c2ccccn2)CC1(O)C(F)(F)F (stereo not given) | 0.67%
66 | Cc1ccc(C(=O)Nc2nc(N)n(-c3ccccc3)n2)cc1 | -1.21%
67 | Cc1ccc(NC(=O)c2oc3ccccc3c2C)c([N+](=O)[O-])c1 | 2.45%
68 | CNc1nnc(-c2ccco2)s1 | -0.97%
69 | COc1ccc(-n2cc(CNC3CCOCC3)c(-c3cccc(F)c3)n2)cc1 | 5.7%
70 | CCCn1c(SCC(=O)Nc2ccc(C)c(S(=O)(=O)N3CCOCC3)c2)n[nH]c1=O | 4.59%
71 | Cc1ccc(N/N=C2\COC(C)(C)CC2=O)cc1 | -2.17%
72 | COc1ccc(N2C(=O)CNC2=S)cc1 | 2.23%

Row | SMILES | inhibition
73 | COC(=O)c1ccc(Cc2ccccc2)o1 | 1.87%
74 | Oc1ccc(N=Nc2nccs2)c(O)c1 | 0.92%
75 | Cc1nc2ccc(C(=O)O)cc2[nH]1 | -0.24%
76 | CC(NC(=S)Nc1ccccc1)C(c1cccs1)N1CCOCC1 (stereo not given) | -4.02%
77 | O=C(O)c1ccn(COc2ccc(Br)cc2)n1 | 6.73%
78 | COc1ccccc1N1CC(C(=O)Nc2ccc(S(=O)(=O)N3CCOCC3)cc2)CC1=O (stereo not given) | 2.78%
79 | Cc1ccc(C2CC(=O)NC(SCC(=O)OCc3ccccc3)=C2C#N)o1 (stereo not given) | 2.62%
80 | O=C(/C=C/c1ccc(Cl)c([N+](=O)[O-])c1)c1ccc(O)cc1 | 2.68%
81 | Cc1cc(C)n(-c2nc(C(F)(F)F)nc3ccccc23)n1 | 7.14%
82 | CCOc1cc(C(=O)N2CCc3cc(OC)c(OC)cc3C2)ccc1OC(F)F | 78.2% (active)
83 | CCCC(=O)Nc1nc2ccc(NC(=O)c3cccnc3)cc2s1 | 6.39%
84 | Cc1ccc(OCC(=O)N/N=C\c2ccco2)c(C)c1 | -2.78%
85 | CCCc1ccc(C(=O)[C@@H]2[C@@H](C(C)=O)N3c4ccc(F)cc4C=C[C@@H]3[C@@]23C(=O)Nc2ccccc23)cc1 | -6.87%
86 | Cc1cc(C)c(C(N)=O)c(Cl)n1 | 1.66%
87 | CCn1c2ccccc2c2cc(NC(=O)CNC)ccc21 | 3.93%
88 | Cc1cc(C)c(NC(=O)CN2CCOCCOCCOCCOCC2)c(C)c1 | 2.62%
89 | Cc1c(/C=N\NC(=O)c2cc3ccccc3o2)c2ccccc2n1C | 41.3% (active)
90 | C[C@@H]1C[C@@H]2O[C@H]2/C=C\C=C\C(=O)Cc2c(Cl)c(O)cc(O)c2C(=O)O1 | 104% (active)
91 | CCCCCCCC(=O)OC(CN1CCCCCC1)CN1CCCC1=O (stereo not given) | 2.21%
92 | Cc1ccc(-n2c(C)cc(/C=N/Nc3ccc([N+](=O)[O-])cn3)c2C)c(C)c1 | 50.2% (active)
93 | COc1ccccc1C1C(C#N)=C(N)Oc2c1c(-c1ccccc1)nn2-c1ccccc1 (stereo not given) | 4.31%
94 | O=C(COc1ccccc1F)NNC(=O)c1ccc(N2CCCCC2)c([N+](=O)[O-])c1 | 2.6%
95 | CCN(CC)c1ccc(/C=N/NC(=O)c2cnccn2)c(O)c1 | 34.4% (active)
